# From PubChem BioAssay AID602387 (Sanford-Burnham Center for Chemical Genomics, 2012)
# Screen size: about 2,300 compounds; about 30 (1%) were called active. Only a sample is shown. Values without a mark were called inactive.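 Rule for the calls: active = activation of at least 30% at 10 µM; inactive = the rest.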
# Experiment: spectral interference with molecular beacon fluorescence, confirmation, artefact control for DNMT1 inhibitor project, biochemical, fluorescent molecular beacon, single concentration (AID 602387);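 note: DNMT1 catalytic domain with a HinP1I cleavage step and a FAM/dabcyl DNA beacon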
# Settings: DNMT1 molecular beacon spectral interference counterscreen, fluorescence 485/520; at 10 µM; stronger effect = higher value
row,Compound,activation (fluorescence interference)
1,CC(=O)Nc1ccc(SCC(=O)NC(=O)c2ccc(Cl)cc2)cc1,4.23%
2,CCOC(=O)N1CC=C2C(C#N)=C(N)C(C#N)(C#N)[C@H](c3cccs3)[C@H]2C1,9.6%
3,O=C(CN1CCCSc2ccccc21)N1CCN(S(=O)(=O)c2cccc(F)c2)CC1,2.83%
4,Oc1c(C(c2ccco2)N2CCC3(CC2)OCCO3)sc2ncnn12 (stereo unspecified),3.04%
5,CSc1ccc(CNC(=O)c2ccc(NC(=O)C3=CSCCO3)cc2)cc1,4.08%
6,CCOC(=O)c1c(NC(=S)NC(=O)/C=C/c2cccs2)sc(C)c1C,2.75%
7,COc1ccc(C(=O)OCC(=O)Nc2cccc(C(C)=O)c2)cc1OC,8.78%
8,O=C(Oc1ccc(-c2nc(-c3ccccn3)no2)cc1)c1ccccc1,-1.62%
9,CN(Cc1nc2ccc(F)cc2[nH]1)Cc1nc(CC2CC2)no1,5.14%
10,COc1ccc(NC(=O)CCn2ccnc2)c(OC)c1,5.11%
11,C=CC1=C(C(=O)O)N2C(=O)[C@@H](NC(=O)/C(=N\OCC(=O)O)c3csc(N)n3)[C@H]2SC1,7.32%
12,Cc1ccc(-c2cc(C(=O)NCc3cn(C)nc3C)c3cc(Br)ccc3n2)cc1,2.74%
13,CCN1C(=O)c2cccc3c(N)ccc1c23,6.17%
14,Cc1ccc(-c2nnc(-c3ccc(NC(=O)c4cccs4)cc3)o2)cc1,-3.03%
15,O=C(CCN1C(=O)C2C3C=CC(C3)C2C1=O)Nc1ccccc1F (stereo unspecified),1.81%
16,CCC/C=C(\CCC)C(NC(=O)Cc1ccccc1)c1ccc(C(=O)OC)cc1 (stereo unspecified),2.66%
17,O=C(c1ccc(CS(=O)(=O)c2ccccc2)o1)N1CCN(c2ccccc2)CC1,-0.52%
18,Cc1ccccc1-n1cc(CNC(=O)CC2C(=O)NCCN2C/C=C/c2ccccc2)cn1 (stereo unspecified),1.73%
19,C=CCn1c(=S)[nH]c2scc(-c3ccco3)c2c1=O,-3.16%
20,C=Cc1ccc(C(=O)N2CCCC(CCC(=O)N3CCN(c4ccccn4)CC3)C2)cc1 (stereo unspecified),-0.29%
21,Cc1ccc(/C=C/C(=O)Nc2ccc([N+](=O)[O-])c(NC(=O)/C=C/c3ccc(C)o3)c2)o1,-0.1%
22,COc1ccc2c(c1)c(=O)c(C(=O)c1ccc(Cl)cc1)cn2CC(=O)Nc1ccc(F)cc1,-1.8%
23,N#Cc1ccccc1CN1C(=O)S/C(=C/c2cccn2-c2cccc(C(=O)O)c2)C1=O,1.4%

row,Compound,activation (fluorescence interference)
1,COc1ccc2[nH]c(=O)c(-c3noc(-c4ccc(F)cc4)n3)cc2c1,-3.37%
2,COc1cc(-c2nnc(NC(=O)CS(=O)(=O)c3ccc(Cl)cc3)o2)cc(OC)c1OC,5.03%
3,O=C(Nc1cccc(-c2nc3ccccc3[nH]2)c1)c1ccc(C(=O)Nc2cccc(-c3nc4ccccc4[nH]3)c2)cc1,-6.94%
4,C=CC[C@@H](CC(=O)N[C@H](CO)Cc1ccccc1)C(=O)N[C@@H](COC(=O)[C@@H](CC=C)Cc1ccc(F)cc1)Cc1c[nH]c2ccccc12,10.2%
5,CCc1ccc(NC(=O)CS(=O)CC(=O)NCCCc2ccccc2)cc1 (stereo unspecified),2.85%
6,Cc1ccccc1NC(=O)CN1C(=O)N/C(=C\c2cccn2-c2cccc(C(=O)O)c2)C1=O,-2.61%
7,Cc1ccc2cc(C)c(N3CCC(C)CC3)nc2c1,2.52%
8,CCN1CCN(Cc2nc3c(c(=O)n(C)c(=O)n3C)n2CC(=O)c2ccccc2)CC1,2.13%
9,CCOc1cc(NC(=O)c2ccco2)c(OCC)cc1NC(=O)COc1ccccc1,-8.28%
10,CCc1nn(-c2cc(Oc3cccc4ccccc34)nc(-c3ccccc3)n2)c(N)c1C#N,1.42%
11,O=C(CCNC(=O)c1ccccc1)NN=Cc1ccc(Br)o1,2.53%
12,CN(CCOc1ccccc1)C(=O)c1cc(-c2ccco2)nc2ccccc12,3.34%
13,O=C(Nc1cccc(F)c1)c1cc(-c2ccco2)nc2ccccc12,3.89%
14,CC(C)(C)NC(=O)CSC(=Nc1ccccc1F)NC#N,8.71%
15,CN(C)/C=C(/C(=O)c1ccc(Cl)cc1)S(=O)(=O)c1ccccc1,1.79%
16,C/C(=N\Nc1ccc(S(N)(=O)=O)cc1[N+](=O)[O-])c1cccs1,0.04%
17,COc1ccc2sc(-c3ccc(S(C)(=O)=O)cc3)c(-c3ccc(C(N)=O)cc3)c2c1,4.53%
18,CS(=O)(=O)c1ccc2c(c1)SC1=NC(=O)/C(=C/c3ccco3)C(=N)N12,1.32%
19,CC(=O)Nc1ccccc1Sc1ccc2c3c(cccc13)C(=O)N(c1ccc(C)cc1)C2=O,2.58%
20,O=C(CCS(=O)(=O)c1ccc(Br)cc1)NCCc1ccc(Cl)cc1,1.71%
21,Cc1ccc(C(=O)NNC(=O)c2cc3cc4ccccc4nc3s2)cc1,4.21%
22,c1coc(-c2nc3nc4ccccc4n3nc2-c2ccco2)c1,0.5%
23,Cc1ccc(CNC(=O)CSc2nnc3c(n2)[nH]c2ccc(F)cc23)cc1,3.05%
